Data on 8 molecules can be found in PMC12864922, “TDP-43 directly inhibits mRNA accumulation in neurites through modulation of mRNA stability”.

First the molecules themselves.
B1: ENSMUSG00000061578.1085|Ksr2|91:95 (ssRNA)
RNA: GGGAGUUCUACAGUCCGACGAUCGCUUCGAUAUCCGCAUGCUAGAUUCUAUCCAGUGGCCAGCAAUACCCAAAAGCAGCCAACCAUGAAAAUAGAGGUUUGUAAUGUACAGAAGGCUGGGGGAGCUUUCAGGGCACACGCCAGUUAUGUACAGAUGUGAAGCUGAGGUCUGAAGGAAAUGGAGGAAGUAGGAAGAUCAGACUGGUUGAAUUAGAAGUCUGUCACUCUAGGUGCUAAGUGACCUUGGACCCAGUCAGUUCUUGGAUUUCUGUUGUAGCCCAGGCUAGCCUCGAACCCUUGAUCCCUCUUGCGGUCGCACUAGUGUGGAAUUCUCGGGUGUCAAGG
B2: ENSMUSG00000058297.27|Spock2 (ssRNA)
RNA: GGGAGUUCUACAGUCCGACGAUCGCUUCGAUAUCCGCAUGCUAAAGAGACCUGGACAACAGCAGGCAACUUAGCAAAUGGAUCCGGAAGUCAGUGCGGAGGACCCUGGCUCCAGUGGGGGAGGACUGGGGAGUGUGGCUUGUGUGUAUGUGUGAUAUGAGAUGUGUGUGUAUGAUGUGAGAUGUGAGUGUGUGAUGUGAGAUGUGUGUAUGUGAGAUGUGUGUGUGUGUGUGUGUGUGUGUGAUGUGAGUCACCCAAAGGUCCCUAUGUUAUUGAUUUUCAAAUGCACACUUUCACACACAAGCUCUUGCGGUCGCACUAGUGUGGAAUUCUCGGGUGUCAAGG
B3: ENSMUSG00000058297.29|Spock2 (ssRNA)
RNA: GGGAGUUCUACAGUCCGACGAUCGCUUCGAUAUCCGCAUGCUACAACAGCAGGCAACUUAGCAAAUGGAUCCGGAAGUCAGUGCGGAGGACCCUGGCUCCAGUGGGGGAGGACUGGGGAGUGUGGCUUGUGUGUAUGUGUGAUAUGAGAUGUGUGUGUAUGAUGUGAGAUGUGAGUGUGUGAUGUGAGAUGUGUGUAUGUGAGAUGUGUGUGUGUGUGUGUGUGUGUGUGAUGUGAGUCACCCAAAGGUCCCUAUGUUAUUGAUUUUCAAAUGCACACUUUCACACACAAGGAUACACUAACACUCUUGCGGUCGCACUAGUGUGGAAUUCUCGGGUGUCAAGG
B4: ENSMUSG00000058297.28|Spock2 (ssRNA)
RNA: GGGAGUUCUACAGUCCGACGAUCGCUUCGAUAUCCGCAUGCUACCUGGACAACAGCAGGCAACUUAGCAAAUGGAUCCGGAAGUCAGUGCGGAGGACCCUGGCUCCAGUGGGGGAGGACUGGGGAGUGUGGCUUGUGUGUAUGUGUGAUAUGAGAUGUGUGUGUAUGAUGUGAGAUGUGAGUGUGUGAUGUGAGAUGUGUGUAUGUGAGAUGUGUGUGUGUGUGUGUGUGUGUGUGAUGUGAGUCACCCAAAGGUCCCUAUGUUAUUGAUUUUCAAAUGCACACUUUCACACACAAGGAUACACUCUUGCGGUCGCACUAGUGUGGAAUUCUCGGGUGUCAAGG
B5: ENSMUSG00000058297.28|Spock2|83:87;91:104;113:124;138:144;153:162;168:193 (ssRNA)
RNA: GGGAGUUCUACAGUCCGACGAUCGCUUCGAUAUCCGCAUGCUACCUGGACAACAGCAGGCAACUUAGCAAAUGGAUCCGGAAGUCAGUGCGGAGGACCCUGGCUCCAGUGGGGGAGGACUGGGGACACACGCUACACACAUACACACAUAUGAGAACACACACAUACAUGUGAGAUGUGACACACACAUGUGAGAACACACAUACUGAGAACACACACACACACACACACACACACAUGUGAGUCACCCAAAGGUCCCUAUGUUAUUGAUUUUCAAAUGCACACUUUCACACACAAGGAUACACUCUUGCGGUCGCACUAGUGUGGAAUUCUCGGGUGUCAAGG
B6: ENSMUSG00000031028.414|Tub|94:98;228:232;234:246;252:260 (ssRNA)
RNA: GGGAGUUCUACAGUCCGACGAUCGCUUCGAUAUCCGCAUGCUAUUCUUUUUGGUCCUUGGCUGGGUAGCAAAUUGGUGAGAAGAGCAGCCUAGUCUGUAAGAGUGCAGGGCAGCUGGAACCUUAGGCAGCUCCUCUCAUACCUACCGGCUCCACACCCUAACACUCUCCACCCUCUGCUCCAAACCAGUUCUUCUGCAGAGUGGUGAUGUUAGCUUCCCCAGCUCCUCUCCAAGUCUAGCUUUUUCUGUCCUUCUGGCUCCAAGGUGCUCACACACACACACACACACACUGUCACACACACACUCUUGCGGUCGCACUAGUGUGGAAUUCUCGGGUGUCAAGG
B7: ENSMUSG00000031028.183|Tub (ssRNA)
RNA: GGGAGUUCUACAGUCCGACGAUCGCUUCGAUAUCCGCAUGCUAAGGGCACAUGUCUCUUGGUUACCUCACUGGUUAAUGGCAGAGUUGAGAACCUCAAAUUCUUUUGUUCCUACUGUUGCCCAGAAACUAGACUCUCUGACCUGCUAGGGUCUAUUCUGCAUGUCCUUUCUCUUCCCAGUUCCAGAGAUGAAACCCCUCCGAGUUAAUGUAUAAGGUUGGAAACCUUUCAGUAGGGAAUCAGGCAGUUCCCUGUUGAAAGUUGUCUGAGUUUUUGCACACCAUUCUGAUCUGAUGUGGCCUGUCUCUUGCGGUCGCACUAGUGUGGAAUUCUCGGGUGUCAAGG
B8: ENSMUSG00000028439.343|Fam219a (ssRNA)
RNA: GGGAGUUCUACAGUCCGACGAUCGCUUCGAUAUCCGCAUGCUACCAGUUCGCAUCCCCACCACUCAUCAUCUGGGCCCCAACGCUAGAACUCCCCCCACCGCAUCCCCACUGGGCUCUUUGACUCACCCUUCUAGAACAUGGGUGCCUCCUCUCUUUAGACUGCUGCCUUUGCCUCUGACUUCCUGUGGGAUUGAGAGCCAAGGGCCAGUGCCCUUGUGAGCGCACUAGUUCCGAAGCAGGCAAGGGCAUUAGGUGGUAUAUACAUAGCGGGUAGGGGUAGGAAGCUGGCAGCCUGCAGCUUCCUCUUGCGGUCGCACUAGUGUGGAAUUCUCGGGUGUCAAGG

The full ranking holds about 9,900 sequences; the median of “r (bound/input frequency ratio)” is about 0.7, and the highest 2% start at about 6.5. Shown is part of a subset that was picked to be rich in the highest values.

Chain of TDP-43 (Q13148 whole entry): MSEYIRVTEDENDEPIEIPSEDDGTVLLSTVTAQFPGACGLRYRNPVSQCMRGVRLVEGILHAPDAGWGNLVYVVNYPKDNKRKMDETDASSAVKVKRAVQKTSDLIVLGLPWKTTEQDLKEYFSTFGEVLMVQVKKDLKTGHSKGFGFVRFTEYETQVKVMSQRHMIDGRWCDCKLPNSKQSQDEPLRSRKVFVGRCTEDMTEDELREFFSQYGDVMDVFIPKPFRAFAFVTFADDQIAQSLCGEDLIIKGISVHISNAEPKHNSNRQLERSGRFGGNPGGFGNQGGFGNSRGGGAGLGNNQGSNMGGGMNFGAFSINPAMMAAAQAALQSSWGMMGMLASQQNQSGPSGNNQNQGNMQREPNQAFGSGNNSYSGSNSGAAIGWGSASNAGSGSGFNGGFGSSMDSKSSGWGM

This assay addresses TDP-43 (Homo sapiens, UniProt Q13148 1-414). The assay is described as follows: RNA Bind-n-Seq with designed 260-mer pool; 25 mM Tris-HCl, 150 mM KCl, 3 mM MgCl2, BSA (printed 500 mg/mL), 20 units/mL SUPERase IN; pH not stated; 500 nM RNA pool, 1 h, 4 C; TDP-43 5, 50, 500 nM; high values mean tight binding. Particulars: protein: recombinant; tags: SBP (GST cleaved off with PreScission; pGEX-GST-SBP). The method, boiled down: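 An in vitro-transcribed pool of 260-nt 3′ UTR oligos (500 nM) was incubated for 1 h at 4 °C with recombinant SBP-tagged TDP-43 at 5, 50 or 500 nM held on streptavidin beads. The buffer contained 25 mM Tris-HCl, 150 mM KCl, 3 mM MgCl2, BSA and SUPERase IN. Biotin-eluted bound RNA was sequenced, and binding, R, is each oligo's normalized read abundance in the bound sample over that in input.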
With B1, the binding signal was 0.868 R (bound/input frequency ratio).

On to B2, for which the binding signal is 6.12 R (bound/input frequency ratio).

On to B3, for which the binding signal was 6.82 R (bound/input frequency ratio).

As to B4, the binding signal was 6.8 R (bound/input frequency ratio).

B5: the binding signal is 3.52 R (bound/input frequency ratio).

B6: the binding signal was 2.86 R (bound/input frequency ratio).

As for B7, the binding signal is 0.952 R (bound/input frequency ratio).

Take B8: the binding signal was 0.735 R (bound/input frequency ratio).
